Assay results as given in PubChem BioAssay (NCI).
This is part of a sample that, as a whole, favours compounds with a hit. Of some 79,000 tested, about 15% had one in any assay. No stated cut-off is given here; in the data, active means growth inhibition above about 70%; inactive means the rest.

What was measured:
[1] = NCI Yeast Anticancer Drug Screen. Data for the rad50 strain (AID 155);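 further: 0% = growth of vehicle-only cultures of the same strain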; conditions: S. cerevisiae rad50 strain growth inhibition; at 50.0 µM; hits give high values
Method in brief: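 Cells are treated with compound, grown, and their growth is then scored against vehicle-only cultures of the same repair-deficient yeast strain.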

[2] = NCI Yeast Anticancer Drug Screen. Data for the mec2-1 strain (AID 157); conditions: S. cerevisiae mec2-1 strain, at 50.0 µM, hits give high values
Method in brief: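 Yeast mec2-1 mutant treated with compound. Readout: growth inhibition vs vehicle controls.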

[3] = NCI Yeast Anticancer Drug Screen. Data for the sgs1 mgt1 strain (AID 161);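 further: 0% = growth of cultures given vehicle only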; conditions: S. cerevisiae sgs1 mgt1 strain, at 50.0 µM, hits give high values
Method in brief: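 Read-out: growth inhibition vs vehicle controls. Cells: mutant yeast strain deficient in DNA damage repair.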

[4] = NCI Yeast Anticancer Drug Screen. Data for the cln2 rad14 strain (AID 165);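 further: 0% = growth equal to vehicle treated cultures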; conditions: S. cerevisiae cln2 rad14 strain, at 50.0 µM, hits give high values
Method in brief: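 cln2 rad14 yeast strain; compound exposure; growth inhibition read vs vehicle controls.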

[5] = NCI Yeast Anticancer Drug Screen. Data for the bub3 strain (AID 167); conditions: S. cerevisiae bub3 mutant strain, at 50.0 µM, hits give high values
Method in brief: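 Part of a panel of yeast mutants defective in DNA damage repair or cell cycle regulation. Each strain is grown with compound, and inhibition is calculated relative to solvent-treated cultures.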

[6] = NCI Yeast Anticancer Drug Screen. Data for the mlh1 rad18 strain (AID 175); conditions: S. cerevisiae mlh1 rad18 strain growth inhibition; at 50.0 µM; hits give high values
Method in brief: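 Yeast w/ defined DNA-repair lesions; compound exposure; growth vs vehicle controls → % inhibition.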

Measured: growth inhibition

Cc1ccccc1C1N=C2Oc3ccccc3C=C2C(=O)N1 (stereo unspecified)
inactive: [1] 10.7% | [2] -11.8% | [3] 0.6% | [4] -9.55% | [5] -17.4% | [6] -32.5%

Cc1c(O)cccc1O
inactive: [1] -5.55% | [2] -17.4% | [3] 7.8% | [4] 7.1% | [5] -8.2% | [6] -8.3%

c1ccc(Sc2ccccc2)cc1
inactive: [1] -4.6% | [2] 10.5% | [3] -8.5% | [4] -63.6% | [5] -7.95% | [6] 0.85%

CCOC(=O)c1[nH]c(C)c(C(C)=O)c1C
inactive: [1] -0.45% | [2] -22.5% | [3] 9% | [4] -10.5% | [5] -27% | [6] -8.15%

CNS(=O)(=O)c1ccc(Cl)c(Cl)c1
inactive: [1] -43.2% | [2] -5.1% | [3] -13.5% | [4] -55% | [5] -25.4% | [6] -40.9%

OCCN(CCO)C(=S)S
inactive: [1] 2.15% | [2] -5.75% | [3] 1.1% | [4] -1.8% | [5] 4.95% | [6] -0.85%

O=[N+]([O-])c1ccc(S(=O)(=O)NN=C2CCCCC2)cc1
inactive: [1] 19.9% | [2] 13.2% | [3] 8.1% | [4] -31% | [5] 8.85% | [6] 37.8%

CCCC1(c2ccccc2)NC(=O)NC1=O (stereo unspecified)
inactive: [1] 5.75% | [2] 0.3% | [3] -6.1% | [4] -81.1% | [5] 7.95% | [6] -13.7%

COc1ccccc1NC(=O)C1=C(C)NC(C)=C(C(=O)Nc2ccccc2OC)C1c1cccc([N+](=O)[O-])c1
inactive: [1] -3.3% | [2] 23.2% | [3] -8.05% | [4] -3.9% | [5] 20.4% | [6] 11.3%

O=C1C=CC2=C3c4cc(O)c(O)cc4CC3(O)COC2=C1O (stereo unspecified)
inactive: [1] -40.6% | [2] -45.4% | [3] -9.1% | [4] -6.7% | [5] -5.7% | [6] -32%

NC(=S)N/N=C/c1ccc(N)cc1
inactive: [1] 7.2% | [2] -2.35% | [3] 0.9% | [4] -1.35% | [5] 2.35% | [6] 7.5%

COc1ccc2c(c1)CCc1c-2n[nH]c1-c1[nH]nc2c1CCc1cc(OC)ccc1-2
inactive: [1] 0.5% | [2] 0.35% | [3] -11.2% | [4] -5.55% | [5] -16.1% | [6] -5%

c1cc[n+](C2c3ccccc3C([n+]3ccccc3)c3ccccc32)cc1 (stereo unspecified)
inactive: [1] 25.2% | [2] 18.8% | [3] 16.9% | [4] -23.9% | [5] 28% | [6] 41.5%

CC1(C)Nc2cccc3c(N=Nc4ccc(N=Nc5ccccc5)c5ccccc45)ccc(c23)N1
inactive: [1] -50.5% | [2] -38.1% | [3] -27% | [4] -2.2% | [5] -5.2% | [6] -74.6%

CCOc1ccc(Br)cc1/C=N\N=C\c1cc(Br)ccc1OCC
inactive: [1] -9.15% | [2] -29.2% | [3] -1.65% | [4] 13.3% | [5] 4.25% | [6] -10.3%

O=C1c2ccccc2C(=O)N1OCc1ccccc1
inactive: [1] -18.1% | [2] -30.6% | [3] -14.4% | [4] 3.05% | [5] -20% | [6] -32.7%

OCCN1CCOCC1
inactive: [1] 31.9% | [2] -2.05% | [3] 1.4% | [4] 24.9% | [5] 7% | [6] 27.2%

COC(=O)c1ccc(C(C)C)cc1
inactive: [1] 2.95% | [2] 11.8% | [3] -1.35% | [4] 16.1% | [5] 0.3% | [6] 4.05%

C/C(=N\O)C1(O)CCCCC1
inactive: [1] 28.9% | [2] 3.55% | [3] 8% | [4] 13.7% | [5] 7.45% | [6] 15.8%

Cc1ccncc1C(N)=O
inactive: [1] -1.4% | [2] -2.8% | [3] -9.55% | [4] -0.85% | [5] -11% | [6] 3.3%

CN(C)CCC(=O)c1ccc(O)cc1
inactive: [1] 4.6% | [2] 8.65% | [3] 3.25% | [4] -22.2% | [5] -14.8% | [6] -9.45%
